High-throughput results deposited in PubChem BioAssay by National Center for Advancing Translational Sciences (NCATS).
LmPK inh = LmPK (Leishmania mexicana) enzyme inhibition; 290,000 tested, 0.37% active; purified LmPK, Kinase-Glo ATP luminescence, 1 h; Potency, µM (series often up to 57.5 µM), for inactives: at the highest dose activity change, negative = inhibition, most hits filed as inhibitors; Q27686; AID 1721; further: potency means the concentration at half of the fitted maximal effect; on the % scale 0 is the no-effect control and ±100 the full control effect
Target sequence (Q27686 whole entry, looked up): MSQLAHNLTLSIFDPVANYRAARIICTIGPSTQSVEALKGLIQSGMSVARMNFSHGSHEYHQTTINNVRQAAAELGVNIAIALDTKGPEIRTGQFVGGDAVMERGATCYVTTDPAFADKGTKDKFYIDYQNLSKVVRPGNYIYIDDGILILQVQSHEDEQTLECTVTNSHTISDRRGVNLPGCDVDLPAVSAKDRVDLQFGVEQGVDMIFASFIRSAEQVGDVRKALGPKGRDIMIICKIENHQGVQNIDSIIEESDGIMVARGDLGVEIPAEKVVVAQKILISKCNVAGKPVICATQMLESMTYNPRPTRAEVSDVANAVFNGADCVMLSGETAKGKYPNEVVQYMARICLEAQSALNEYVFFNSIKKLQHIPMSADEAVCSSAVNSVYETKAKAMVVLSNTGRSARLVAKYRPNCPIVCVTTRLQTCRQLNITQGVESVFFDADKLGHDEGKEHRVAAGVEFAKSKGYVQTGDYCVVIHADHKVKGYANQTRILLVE
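ATP generated from ADP (0.1 mM) and PEP (0.5 mM) by 0.1 nM LmPK over 1 h at room temperature (pH 7.2 imidazole buffer) was detected by coupled luciferase luminescence. Values were normalized to uninhibited and no-enzyme wells.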
Shiga toxin inh = blocks Shiga toxin action in Vero cells | Vero cells, Shiga toxin protein synthesis inhibition reporter | inhibition, % at 38.7 µM | AID 2315 | 290,000 tested, 9.2% active; in the data active means inhibition mostly above about 28%, no sharp cut-off; inactive means mostly below about 43%; further: 0% is about no effect
CHX counter = affects cycloheximide protein synthesis inhibition readout, counter-screen. cell reporter, cycloheximide protein synthesis inhibition counterscreen. max response, %. 300,000 tested, 12% active; in the data active means max response mostly above about 13%, no sharp cut-off; inactive means mostly below about 14%; further: read at 38.3 µM for the half of the compounds with a filed dose; 0% is about no effect
Giardia FBPA inh = inhibitors of Giardia lamblia fructose-1,6-bisphosphate aldolase; purified Giardia FBPA; Potency, µM (titrated, usually from 59.6 µM), inactives show at the top dose activity, negative = inhibition, actives largely listed as inhibitors; 290,000 tested, 0.71% active; AID 2451; further: potency means the concentration at half of the fitted maximal effect; on the % scale 0 is the no-effect control and ±100 the full control effect; nearly all actives have a fitted effect of over 55% in size
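Giardia FBPA (40 nM reagent) was preincubated 10 min at RT with compound (up to 57.5 uM final), then substrate plus GAPDH/TPI/NAD/arsenate coupling system with diaphorase/resazurin was added; resorufin fluorescence (525/598 nm) was read after 20 min.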
NS1 inh = influenza NS1 inhibition; Potency, µM (series often up to 46.1 µM), without a hit: top-dose activity, positive = more growth; AID 2326; 270,000 tested, 0.4% active; calls by dose curve; further: potency means the concentration at half of the fitted maximal effect; actives are rising curves; nearly all actives have a fitted effect of over 50% in size
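Compounds were scored for reversing the slow growth caused by influenza A NS1 in S. cerevisiae, measured by optical density at 600 nm. Assay medium contained 2% galactose at pH 6.0; NS1-free yeast of the same strain were the positive control.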
An asterisk follows results filed as active; ? = inconclusive; nt = no result shown; ! = not active in a repeat; [ ] = another dose, or the depositor's remark. A selection: hits, their analogues and other compounds. The true share with any hit is near 14%. Unless noted, the call rests on the fitted dose curve; in most records, active means well fitted curve in the direction sought with a large enough effect; inconclusive means small, poorly fitted or top-dose-only effect, or another doubt; inactive means no such curve, though single readings can be large; an effect the other way counts as inactive or inconclusive.

SMILES	LmPK inh	Shiga toxin inh	CHX counter	Giardia FBPA inh	NS1 inh
CN1CCC(=O)N(C(CSc2ccc(Br)cc2)c2ccccc2)CC1 (stereo not drawn)	nt	82.9*	33.1*	6.8%	nt
COc1ccccc1OC1=NS(=O)(=O)c2ccccc21	12.6µM*	-14.8	11.6	24.5%	-82.9%
COc1ccc(C(=O)N[C@H](C(=O)NCc2ccc(C)cc2)C(C)C)cc1	-3.1%	10.6	11.0	2.8%	17.7%
COCC(C)N=C1NN=C(c2ccc(NC(C)=O)cc2)CS1 (stereo not drawn)	3.6%	44.1	22.0*	-11.6%	nt
O=C(CCOc1ccccc1)Nc1ccc([N+](=O)[O-])cc1	-0.5%	36.6*	23.2	1.9%	nt
COC(=O)Nc1ccc(OCc2ccccc2)cc1	-3.5%	72.1*	60.3*	-7.5%	-39.6%
O=C(Nc1ncc(Cc2cccc(Cl)c2Cl)s1)C1CCCO1 (stereo not drawn)	-2.2%	100.5*	47.5*	-5.0%	-5.2%
N#Cc1ccccc1NC(=O)CSc1nccn1CCc1ccccc1	3.0%	78.2*	37.4*	-10.9%	-13.6%
COc1cccc(NC(=O)C(=O)NCc2ccncc2)c1	?	78.3*	29.3*	4.3%	0.6%
c1ccc(-c2cn3nc(-c4ccccc4)c(-c4ccccc4)nc3n2)cc1	0.8%	25.6	2.5	4.6%	-0.2%
Cc1cc(NC(=O)CSc2nc3ccccc3s2)no1	-4.7%	7.3	0.8	0.4%	-10.6%
S=C(Nc1ccc2cn[nH]c2c1)Nc1ccc2cn[nH]c2c1	nt	nt	nt	nt	-4.8%
CC1=C(O)C(=O)C=C2C1=CC=C1[C@]2(C)CC[C@@]2(C)C3C[C@](C)(C(=O)O)CC[C@@]3(C)CC[C@@]12C (stereo partly drawn)	nt	nt	nt	-22.1%	nt
COc1ccc(CCNC(=O)Cn2nnc(C(=O)Nc3ccc(Br)cc3)c2N)cc1OC	5.5%	18.9	31.1*	nt	-6.1%
Cc1nc(/C=C/c2ccccc2)cc(/C=C/c2ccccc2)n1	4.8%	63.4*	29.6*	-0.3%	0.1%
CC(=Nc1ccccc1N)c1c(O)n(C)c(=O)n(C)c1=O	-0.1%	71.5*	23.6*	1.3%	-19.9%
COc1ccc(C2(C)NC(=O)N(CC(=O)Nc3ccc(-c4nc5ccc(C)cc5s4)cc3)C2=O)cc1 (stereo not drawn)	-6.3%	111.9*	64.2*	-0.9%	12.0%
Cc1ccsc1C=Nc1ccc(O)cc1	-18.8%	34.0	14.9*	5.61µM*	26.8%
Cc1c(CCO)c(=O)[nH]n1S(=O)(=O)c1ccc([N+](=O)[O-])cc1	-4.0%	-7.1	-3.9	1.3%	7.9%
O=[N+]([O-])c1cccnc1N1CCN(c2ccccc2F)CC1	-6.4%	26.5	18.0*	0.3%	nt
C=C1CCN([C@H](C(=O)OCc2cccc(C)c2)C(C)C)S(=O)(=O)c2ccccc21	2.4%	21.5	-5.5	-14.1%	-41.2%
COC(=O)C/C=C/C(C)C(OCc1cccc(Br)c1)C(C)C(OC)C1CCCCC1 (stereo not drawn)	nt	nt	nt	-0.7%[12.9 µM]	nt
C/C(=N/N1CCN(c2ccccn2)CC1)c1cccc([N+](=O)[O-])c1	-9.3%	21.7	14.7*	1.9%	0.6%
O=C1C2C3C=CC(CC3)C2C(=O)N1/N=C/c1c(O)ccc2ccccc12 (stereo not drawn)	3.2%	-11.4	7.0	11.8%	5.6%
CCc1nnc(N/N=C/c2c(Cl)cccc2Cl)n1N	2.2%	-13.4	-3.5	?	-18.8%
SMILES	LmPK inh	Shiga toxin inh	CHX counter	Giardia FBPA inh	NS1 inh
COc1ccc(OCCSc2n[nH]c(N)n2)cc1	1.5%	48.5	31.2*	5.1%	-0.9%
CCCc1ccc2oc(C(=O)N(C)Cc3cnccn3)c(C)c2c1	-13.6%	-19.2	-4.8	nt	12.4%
CCCCCCC(=O)N/N=C/c1c(O)n(CCc2ccccc2)c(=O)[nH]c1=O	2.2%	1.4	-2.7	9.0%	-3.0%
COc1cc(NC(=O)Nc2cccc(Cl)c2)c(C(=O)O)cc1OC	12.1%	20.8	-1.6	4.8%	6.3%
O=C(Nc1ccc(Br)cc1)Nc1ccccc1Cl	-27.3%	103.0*	68.3*	1.3%	-1.4%
COc1cc(C(=O)NNC(=O)c2ccoc2C)cc(OC)c1OC	-0.4%	-11.4	-2.2	2.0%	5.2%
O=C(CSc1nc2ccccc2o1)N1CCCC1	9.9%	8.9	13.2	-0.8%	-4.9%
O=C(NC12CC3CC(CC(C3)C1)C2)c1ccc(-c2ccccc2Cl)o1	2.8%	161.4*	43.6*	0.3%	14.7%
COC(=O)C[C@H]1c2ccccc2C2=C(C[C@@H](C)[C@H]3C(=O)N(c4ccccc4)C(=O)[C@@H]23)N1C(=O)OC	1.2%[11.5 µM]	nt	nt	5.1%[12.9 µM]	nt
CS(=O)(=O)Nc1ccc(C(=O)NCCc2ccccc2)cc1	-5.2%	69.2*	30.6*	5.3%	-5.8%
O=C(c1[nH]ncc1-c1ccccc1)C1CO1 (stereo not drawn)	-2.8%	-4.4	-0.8	-8.7%	1.1%
CN(C)CC[n+]1ccc(C(=O)c2ccccc2)cc1	6.7%	nt	-1.8	?	8.8%
O=S(=O)(CCSc1ccccn1)c1nc2ccccc2s1	4.9%	-1.8	19.6*	-4.1%	-113.9%
Fc1ccccc1-c1ccc(/C=N/Nc2nc3ccccc3[nH]2)o1	-23.0%	49.3*	50.1*	5.1%	-15.6%
CCc1ccc(/C=N/NC(=O)c2c[nH]c3ccccc23)s1	-2.2%	90.8*	49.1*	-2.2%	-27.5%
CS(=O)(=O)N(CC(=O)Nc1ccc2c(c1)OCO2)Cc1ccccc1	0.7%	28.0	12.7*	5.5%	-3.9%
CCc1cccc(NC(=O)CSc2nc3ccccc3nc2N2CCCCC2)c1	nt	14.2	16.8	nt	nt
CC[N+](CC)(CC)CC[C@](O)(c1ccccc1)C1CCCCC1	nt	nt	nt	-2.2%[21.7 µM]	nt
COc1ccc(CN=Cc2c(O)[nH]c3ccccc23)cc1	6.4%	25.2*	26.9*	-6.2%	nt
CC(C)CN1C(=O)c2ccc(C(=O)Nc3ccccc3C(=O)O)cc2C1=O	-1.0%	71.1*	55.1*	-0.3%	-3.5%
CCC(C(=O)NC1CCCCCC1)n1nc(C)c2c(C)n(-c3ccccc3)nc2c1=O (stereo not drawn)	-4.1%	31.9	15.8	nt	1.7%
CC(=NCc1ccncc1)C1=C(O)c2ccccc2C1=O	3.1%	75.6*	17.8*	-2.3%	0.5%
Cc1c(/C=N/NC(=O)c2ccc3c(c2)OCO3)cnn1C	-3.7%	31.5	10.6	-0.6%	-0.9%
O=C(CCc1nnc2n(CCc3ccccc3)c(=O)c3ccccc3n12)NCCCN1CCCCC1	1.7%	17.2	-1.2	nt	0.9%
C[C@](N)(Cc1ccc(O)c(O)c1)C(=O)O	3.3%	-6.5	-1.2	17.7µM*!	-9.9%
SMILES	LmPK inh	Shiga toxin inh	CHX counter	Giardia FBPA inh	NS1 inh
O=C(Nc1nc(-c2ccccc2)cs1)c1ccco1	-10.7%	121.7*	88.9*	-16.8%	-48.6%
CCOC(=O)N1CCN(C(=O)COC(=O)c2ccc(O)cc2O)CC1	2.6%	-3.1	-0.6	3.0%	nt
CC(=O)c1ccc(NC(=O)c2cccs2)cc1	-17.6%	125.1*	54.3*	0.4%	-54.2%
CC(C)c1nnc(NC(=O)CCS(=O)(=O)c2ccccc2)s1	-5.7%	43.6*	9.0	-11.4%	-2.5%
CCCc1cc2c(c(=O)o1)C(O)C1OC1C2=O (stereo not drawn)	nt	nt	nt	-4.1%[12.9 µM]	nt
CC(=O)c1c(C)[nH]c(C(=O)Nc2ccccn2)c1C	-9.1%	52.4*	44.1*	nt	3.0%
